Assay outcomes: PubChem, several laboratories
Sampled rows, rich in hits. Any-hit rate of the full collection: about 4%.
aDG glyco act: alpha-DG glycosylation activation | Pro5-aDG cells, alpha-DG glycosylation AlphaScreen (IIH6); 0% Pro5, 100% B10-LARGE cell signal | activation, % at 10 µM | 360,000 compounds, 0.22% hits;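 active = activation of at least 8% versus controls, or a plate z-score of at least 8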;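 note: Pro5 are CHO cells carrying HIG-tagged alpha-DG that lacks glycosylation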
NR3A LBD binder: modulates the human NR3A ligand-binding domain | NR3A LBD differential scanning fluorimetry, Tm shift; 0% = protein alone, 100% = glycine-bound protein | AID 1259313 | 340,000 compounds, 2.5% hits | Tm shift relative to glycine control, % at 25 µM;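 active = melting temperature shift of at least 10% of the positive control shift, at one fixed dose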
FAS TE block: blocks the thioesterase domain of human fatty acid synthase. AID 602261. 360,000 compounds, 0.67% hits. P49327. recombinant FAS-TE, OMFH fluorogenic substrate, fluorescence endpoint. inhibition, % at 15 µM;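 active = compounds whose normalised, plate-corrected inhibition of enzyme fluorescence in the single-dose primary screen is 50% or more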
ADAM17 inh: inhibits human ADAM17 | P78536 | recombinant ADAM17, EDANS/DABCYL FRET peptide cleavage | inhibition, % at 6.95 µM | 370,000 compounds, 0.83% hits | AID 720648;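 active = inhibition above the mean of compounds lying between control limits plus 3 SD, set per campaign, cut at about 8.5% in these data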
Target sequence (P78536 215-824 limits assumed): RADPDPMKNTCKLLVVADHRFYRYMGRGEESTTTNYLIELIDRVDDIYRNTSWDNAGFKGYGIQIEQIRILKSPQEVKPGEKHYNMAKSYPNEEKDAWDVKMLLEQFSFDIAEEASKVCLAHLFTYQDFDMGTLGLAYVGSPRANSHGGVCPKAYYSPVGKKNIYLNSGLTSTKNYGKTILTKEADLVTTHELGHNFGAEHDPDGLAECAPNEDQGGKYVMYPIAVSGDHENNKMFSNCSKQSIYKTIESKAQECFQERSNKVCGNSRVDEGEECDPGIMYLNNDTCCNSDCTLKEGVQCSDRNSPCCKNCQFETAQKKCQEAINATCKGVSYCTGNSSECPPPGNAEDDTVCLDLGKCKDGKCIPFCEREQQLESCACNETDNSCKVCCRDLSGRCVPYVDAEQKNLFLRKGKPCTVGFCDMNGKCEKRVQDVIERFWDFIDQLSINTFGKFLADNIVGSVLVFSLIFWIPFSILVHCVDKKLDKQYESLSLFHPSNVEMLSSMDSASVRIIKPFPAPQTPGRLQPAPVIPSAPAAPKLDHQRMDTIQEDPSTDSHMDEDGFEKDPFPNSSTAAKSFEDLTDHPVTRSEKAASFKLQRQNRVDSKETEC
ADAM10 inh: inhibits human ADAM10 | recombinant ADAM10, EDANS/DABCYL FRET peptide cleavage, 3 h | inhibition, % at 7 µM | 370,000 compounds, 0.62% hits | AID 720582;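 active = inhibition above a per-campaign cutoff equal to the mean of compounds falling between control-based bounds plus 3 SD, cut at about 20% in these data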
ADAM10 confirm: confirmation of inhibitors of human ADAM10 | AID 743208 | shares compounds with ADAM10 inh | inhibition, % at 6.95 µM | ADAM10 QFRET peptide cleavage, EDANS fluorescence | 2,100 compounds, 1% hits;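 active = inhibition above about 20% chosen separately for each screening run, limit read from the data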
ADAM17 counter: ADAM17 inhibition, counter-screen for ADAM10 exosite hits. shares compounds with ADAM10 inh. ADAM17 QFRET peptide cleavage, EDANS fluorescence. inhibition, % at 6.95 µM. 2,100 compounds, 0.5% hits;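 active = mean triplicate inhibition above the solvent-only control wells' mean plus 3 SD, cut at about 12% in these data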
Each line names hits and unclear results; the compound was inactive in the other large screens (follow-up assays come after a bar, where shown).

O=C(Nc1cccc(C(F)(F)F)c1)C1Cc2c(-c3ccccc3)ccnc2O1 (stereo not given)	ADAM10 inh 22 (no result: NR3A LBD binder) | ADAM10 confirm inactive | ADAM17 counter inactive
CCOC(=O)COc1ccc(C(C)c2ccc(NC(=O)OC(C)(C)C)cc2)cc1 (stereo not given)	ADAM10 inh 21 (no result: aDG glyco act, NR3A LBD binder, FAS TE block) | ADAM10 confirm inactive | ADAM17 counter inactive
CC(=O)c1ccc(-n2cc(-c3ccc(C(C)(C)C)cc3)[n+]3c2SCCC3)cc1	none
Nc1nc(=S)[nH]c2c1C1(CCCC1)Cc1ccccc1-2	none
CC(=O)c1ccccc1NC(=O)COC(=O)CCCN1C(=O)c2cccc3cccc(c23)C1=O	none
Cc1cc(C)n2nc(SCc3cccc(F)c3)nc2n1	none
CC(O)C1C(=O)OC2(C)CC(C)(C)NC(=S)N12 (stereo not given)	none
Cc1ccc(CSCC(=O)Nc2ccccc2F)cc1	none
N#C/C(=N\Nc1ccc([N+](=O)[O-])cc1)C(N)=S	ADAM10 inh 20 | ADAM10 confirm inactive | ADAM17 counter inactive
COC(=O)c1cc(NC(=O)CN(c2ccccc2OC)S(=O)(=O)c2ccccc2)ccc1Cl	none
Cc1ccccc1-c1nc(CN2CCCC2c2ccc(F)cc2)c(C)o1 (stereo not given)	none
CCOC(=O)c1ccc(NC(=S)NNC(=O)c2cc(-c3cccnc3)nc3ccccc23)cc1	none
COc1ccc(CN(C2CCCCC2C)S(=O)(=O)c2ccc(S(=O)(=O)N(C)C)cc2)cc1OC (stereo not given)	ADAM10 inh 22 | ADAM10 confirm inactive | ADAM17 counter inactive
Cc1cc(N2CCOCC2)ccc1/C=C\[N+](=O)[O-]	ADAM10 inh 20 | ADAM10 confirm inactive | ADAM17 counter inactive
O=C(COC(=O)C1CCN(c2ccc(C(F)(F)F)cn2)CC1)Nc1ccc(F)cc1[N+](=O)[O-]	none
C[C@@H]1CN([C@@H](C)COC(=O)C(C)(C)C)C(=O)c2cc(NC(=O)Nc3ccccc3)ccc2O[C@@H](C)CCCCO[C@H]1CN(C)S(=O)(=O)c1ccc(F)cc1	ADAM10 inh 25 (no result: aDG glyco act, NR3A LBD binder, FAS TE block) | ADAM10 confirm inactive | ADAM17 counter inactive
Cc1cc(C(=O)Nc2cccc3ccccc23)c(C)o1	none
CC(C)C(c1nnnn1Cc1ccc2c(c1)OCO2)N1CCN(C)CC1 (stereo not given)	none
Cc1ccc(Cl)cc1NC(=S)NCCCSC1CCCCC1	ADAM10 inh 22 | ADAM10 confirm inactive | ADAM17 counter inactive
CCCCOCCCNC(=S)Nc1ccc(S(=O)(=O)N2CCOCC2)cc1	none
C[C@H]1CN([C@@H](C)CO)C(=O)c2cccc(NC(=O)Nc3ccc(C(F)(F)F)cc3)c2O[C@@H]1CN(C)S(=O)(=O)c1ccccc1	NR3A LBD binder 13, ADAM17 inh 21, ADAM10 inh 40 | ADAM10 confirm inactive | ADAM17 counter inactive
C/C(=N/NC(=O)c1ccc(C)s1)c1ccncc1	ADAM10 inh 21 | ADAM10 confirm inactive | ADAM17 counter inactive
COc1cc(/C=N/NC(=O)c2cc(-c3cccc(OC(C)C)c3)nc3ccccc23)ccc1O	NR3A LBD binder 11, ADAM10 inh 28 | ADAM10 confirm inactive | ADAM17 counter inactive
Cc1ccc(C(=O)NNC(=S)NC(=O)c2ccccc2)cc1	ADAM10 inh 24 | ADAM10 confirm inactive | ADAM17 counter inactive
O=C(NC(NC(=S)Nc1ccc(Cl)c(Cl)c1)C(Cl)(Cl)Cl)c1ccco1 (stereo not given)	ADAM10 inh 29 | ADAM10 confirm inactive | ADAM17 counter inactive
O=c1[nH][nH]c2c1C(c1ccc(F)cc1)OC(CCc1ccccc1)C2 (stereo not given)	ADAM10 inh 20 (no result: NR3A LBD binder) | ADAM10 confirm inactive | ADAM17 counter inactive
COc1cccc(C(C)(O)c2nc(-c3ccc(C)c(C)c3)cs2)c1 (stereo not given)	ADAM10 inh 21 (no result: NR3A LBD binder) | ADAM10 confirm inactive | ADAM17 counter inactive
S=c1[nH]nc(COc2ccccc2)n1/N=C/C(Cl)=C/c1ccccc1	ADAM10 inh 20 | ADAM10 confirm inactive | ADAM17 counter inactive
CCOC(=O)C(C)Sc1nc(C2CC2)cc(C(F)(F)F)c1C#N (stereo not given)	none
CCC1CCCCN1CCCNC(=O)c1ccc2c(c1)N(Cc1c(F)cccc1Cl)C(=O)CS2 (stereo not given)	none
O=C(CNC(=S)N(CCCN1CCOCC1)Cc1cccs1)NCc1ccccc1Cl	none
CC(C)C(=O)NC(c1ccccc1)c1cc([N+](=O)[O-])c2cccnc2c1O (stereo not given)	ADAM10 inh 20 | ADAM10 confirm inactive | ADAM17 counter inactive
Cc1ccc(NC(=O)CS(=O)CC(=O)N(c2ccccc2F)C(C)C(=O)NC2CCCC2)cc1 (stereo not given)	none
CS(=O)(=O)N(CC(=O)Nc1cccnc1)c1ccc2c(c1)OCCO2	none
CCCC/C(O)=C1\C(=O)CC(C)(C)CC1=Nc1ccc(OC)cc1	ADAM10 inh 41 | ADAM10 confirm inactive | ADAM17 counter inactive
COc1ccc(S[C@]2(C(=O)N3CCN(C(C)=O)CC3)CC(=O)N(C(=O)Nc3ccc(C)c(Cl)c3)[C@@H]2c2ccc(OC)cc2)cc1	ADAM17 inh 9.5, ADAM10 inh 20 (no result: aDG glyco act, NR3A LBD binder, FAS TE block) | ADAM10 confirm inactive | ADAM17 counter inactive
CCCCC[C@H](C)N1C[C@H](COCc2ccccc2)Oc2cc(N3CC[C@H](O)C3)ccc2S1(=O)=O	none (no result: NR3A LBD binder)
O=c1c2ccccc2c(-c2ccc(O)cc2)nn1-c1cccc(C(F)(F)F)c1	NR3A LBD binder 25, ADAM17 inh 12, ADAM10 inh 21 | ADAM10 confirm inactive | ADAM17 counter inactive
CCN(c1ccc(OC)cc1)S(=O)(=O)N1CCCC(C(=O)NC(C)c2ccccc2)C1 (stereo not given)	ADAM10 inh 70 (no result: NR3A LBD binder) | ADAM10 confirm inactive | ADAM17 counter inactive
CC(C)(C)OC(=O)N1CCC(NC(=O)c2[nH]cnc2C(=O)Nc2ccon2)CC1	none
COc1ccc(C(CNC(=O)c2ccc(-c3nc4ccccc4s3)o2)N2CCCC2)cc1 (stereo not given)	none
COCC(C)N=Cc1c(O)[nH]c2ccccc12 (stereo not given)	none
O=C(/C=C/c1cccc(F)c1)c1ccc(N2CCOCC2)cc1	none
CCOC(=O)c1[nH]c2cc3c(cc2c1NC(=O)CN1CCC2(CC1)OCCO2)OCO3	none
Cc1cccc(-n2ncc3c2CCCC3NC(=O)CN2CCOC2=O)c1C (stereo not given)	none
Clc1ccc(CSc2nnc(CNc3cccc(Cl)c3)o2)cc1	ADAM10 inh 20 | ADAM10 confirm inactive | ADAM17 counter inactive
C=CCN1[C@@H](C)[C@H](c2ccccc2)Oc2cccc(N3CCCC(C)C3)c2S1(=O)=O (stereo not given in full)	none (no result: aDG glyco act, NR3A LBD binder, FAS TE block)
Cc1ccccc1Nc1nc(N)nc(COC(=O)c2cccc(S(=O)(=O)NCc3ccccc3)c2)n1	ADAM10 inh 23 | ADAM10 confirm inactive | ADAM17 counter inactive
CCOc1ccc(N2C(=O)/C(=C/c3cc(OC)c(OC)c(OC)c3)N(CC(=O)OC)C2=S)cc1	ADAM10 inh 20 | ADAM10 confirm inactive | ADAM17 counter inactive
